Of roughly 7,900 targets only a part is listed; those with a hit were picked by preference. About 0.6% of all pairs of compound and target were hits.
Experiments:
Assay in all cases: log2 fold change, soluble protein after heating vs DMSO (PISA); higher = thermal stabilisation; K562 cells, 10 uM, 30 min; active = over 0.2 and 3.5 SD of the protein, either way, in both replicates (recomputed)
[1] = compound: CC[C@@H]1C(=O)N(C)c2cnc(Nc3ccc(C(=O)NC4CCN(C)CC4)cc3OC)nc2N1C1CCCC1
In short: (§1)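 Values are thermal stability changes relative to control samples and are taken from duplicates. They are stated as log2 fold changes. Before quantification by TMTpro 16plex LC-MS/MS with equalised channel sums, K562 cells at 2×10^6 cells/mL were treated with 10 μM compound for 30 min, heated in aliquots for 3 min across 48°C-58°C, pooled, extracted in PBS with 0.5% NP-40 at 4°C, and centrifuged at 21,000xg for 90 min to give the soluble supernatant.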

volasertib = compound: CC[C@@H]1C(=O)N(C)c2cnc(Nc3ccc(C(=O)N[C@H]4CC[C@H](N5CCN(CC6CC6)CC5)CC4)cc3OC)nc2N1C(C)C [volasertib]
In short: as §1

[2] = compound: CC[C@H](C)N1C=C(C2=C(C=C(C=C21)C3=CN=C(C=C3)N4CCNCC4)C(=O)NCC5=C(C=C(NC5=O)C)C)C
In short: as §1

epoxomicin = compound: CC[C@H](C)[C@@H](C(=O)N[C@@H]([C@@H](C)O)C(=O)N[C@@H](CC(C)C)C(=O)[C@]1(CO1)C)NC(=O)[C@H]([C@@H](C)CC)N(C)C(=O)C [epoxomicin]
In short: as §1

[3] = compound: CCn1c(C(=O)N(C2CC2)C2CC2)cc2c3c(ncn3C)c(Nc3cc(C)n(C)n3)nc21
In short: as §1

[4] = compound: CN(C)CC(=O)Nc1ccc2[nH]c(=O)c3ccccc3c2c1
In short: as §1

rosiglitazone = compound: CN(CCOC1=CC=C(C=C1)C[C@H]2C(=O)NC(=O)S2)C3=CC=CC=N3 (racemic) [rosiglitazone]
In short: as §1

[5] = compound: CN1C2=C(C3=C1C(=O)N(N=C3)CC4=CC(=CC=C4)N)SC(=C2)S(=O)C
In short: as §1

[6] = compound: CCn1cc(-c2ccnc3[nH]c(-c4cccc(CN(C)C)c4)cc23)c(-c2ccc(NC(=O)N(C)C)cc2)n1
In short: as §1

[7] = compound: CN1CCC(CNc2ccc3ncc(-c4cccc(OC(F)(F)F)c4)n3n2)CC1
In short: as §1

Measured: log2 fold change

SERINC1 (UniProt Q9NRX5)
inactive: [1] 0.001 | volasertib 0.025 | [2] -0.223 | epoxomicin -0.034 | [3] 0.019 | [4] -0.023 | rosiglitazone -0.051 | [5] -0.194

SCAF8 isoform 2 (UniProt Q9UPN6)
UniProt Q9UPN6, sequence (Q9UPN6 whole entry, looked up): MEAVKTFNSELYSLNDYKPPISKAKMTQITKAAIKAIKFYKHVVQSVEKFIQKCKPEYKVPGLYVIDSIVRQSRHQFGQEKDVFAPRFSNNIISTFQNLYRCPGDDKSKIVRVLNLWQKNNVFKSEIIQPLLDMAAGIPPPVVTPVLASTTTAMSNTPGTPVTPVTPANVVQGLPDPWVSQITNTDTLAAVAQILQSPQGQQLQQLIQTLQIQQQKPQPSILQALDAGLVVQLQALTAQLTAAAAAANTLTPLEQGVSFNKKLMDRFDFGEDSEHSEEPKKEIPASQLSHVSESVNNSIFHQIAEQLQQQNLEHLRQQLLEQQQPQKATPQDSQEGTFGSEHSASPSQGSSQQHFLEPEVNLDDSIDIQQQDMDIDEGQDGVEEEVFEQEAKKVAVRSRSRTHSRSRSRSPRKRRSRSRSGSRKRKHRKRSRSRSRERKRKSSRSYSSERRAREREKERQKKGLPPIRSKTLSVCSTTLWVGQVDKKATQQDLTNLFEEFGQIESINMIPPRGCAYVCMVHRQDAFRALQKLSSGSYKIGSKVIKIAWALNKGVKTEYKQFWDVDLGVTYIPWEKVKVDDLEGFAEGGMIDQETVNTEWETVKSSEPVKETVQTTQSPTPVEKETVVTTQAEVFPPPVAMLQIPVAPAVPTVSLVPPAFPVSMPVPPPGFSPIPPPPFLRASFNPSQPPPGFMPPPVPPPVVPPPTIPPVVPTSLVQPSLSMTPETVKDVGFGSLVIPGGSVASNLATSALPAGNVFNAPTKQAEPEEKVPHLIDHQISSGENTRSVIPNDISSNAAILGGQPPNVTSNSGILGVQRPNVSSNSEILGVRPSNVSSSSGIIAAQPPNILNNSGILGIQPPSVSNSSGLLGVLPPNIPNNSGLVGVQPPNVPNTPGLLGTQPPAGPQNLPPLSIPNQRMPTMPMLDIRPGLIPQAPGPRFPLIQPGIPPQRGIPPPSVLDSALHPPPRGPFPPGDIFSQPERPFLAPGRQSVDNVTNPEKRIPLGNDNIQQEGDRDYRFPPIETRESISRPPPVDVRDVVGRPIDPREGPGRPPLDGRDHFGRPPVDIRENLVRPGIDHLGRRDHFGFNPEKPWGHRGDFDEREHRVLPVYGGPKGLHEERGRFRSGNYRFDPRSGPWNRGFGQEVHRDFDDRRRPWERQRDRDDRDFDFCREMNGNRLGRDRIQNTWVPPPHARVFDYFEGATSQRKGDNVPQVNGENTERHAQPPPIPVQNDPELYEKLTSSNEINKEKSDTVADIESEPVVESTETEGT
inactive: [1] -0.065 | volasertib -0.27 | [2] 0.037 | epoxomicin 0.101 | [3] -0.003 | [6] 0.071 | [4] 0.1 | rosiglitazone 0.091 | [5] -0.045 | [7] 0.015

RGS10 (UniProt O43665)
active: volasertib -0.205
inactive: [1] -0.097 | [2] -0.043 | epoxomicin 0.101 | [3] -0.025 | [6] 0.011 | [4] 0.078 | rosiglitazone 0.011 | [5] -0.111 | [7] -0.016

RRAGC (UniProt Q9HB90)
inactive: [1] -0.009 | volasertib -0.003 | [2] -0.051 | epoxomicin -0.045 | [3] 0.041 | [6] 0 | [4] -0.024 | rosiglitazone 0.05 | [5] -0.067 | [7] -0.177

SDCBP isoform 2 (UniProt O00560)
inactive: [1] -0.015 | volasertib -0.221 | [2] -0.021 | epoxomicin 0.056 | [3] -0.068 | [6] -0.234 | rosiglitazone 0.105 | [5] -0.196 | [7] -0.208

RAB3IL1 (UniProt E9PK89)
active: [6] -0.555
inactive: [1] -0.012 | volasertib -0.137 | [2] 0.25 | epoxomicin 0.109 | [3] -0.138 | [4] 0.035 | rosiglitazone 0.017 | [7] -0.342

SIDT2 isoform 2 (UniProt Q8NBJ9)
inactive: [1] -0.035 | volasertib 0.055 | [2] -0.026 | epoxomicin 0.002 | [3] -0.014 | [6] 0.069 | [4] -0.041 | rosiglitazone 0.019 | [5] 0.024 | [7] -0.02

RARS (UniProt P54136)
inactive: [1] 0.059 | volasertib -0.172 | [2] 0.072 | epoxomicin -0.085 | [3] -0.099 | [6] 0.107 | [4] 0.013 | rosiglitazone 0.034 | [5] 0.26 | [7] -0.111

RPS21 (UniProt P63220)
active: volasertib 0.238
inactive: [1] 0.089 | [2] -0.04 | epoxomicin 0.028 | [3] 0.028 | [6] 0.055 | [4] -0.045 | rosiglitazone -0.019 | [5] -0.004 | [7] 0.073

RAB9A (UniProt P51151)
active: [7] -0.252
inactive: [1] -0.061 | volasertib -0.024 | [2] -0.001 | epoxomicin 0.064 | [3] -0.003 | [6] 0.004 | [4] 0.034 | rosiglitazone 0 | [5] -0.034

RPS3 (UniProt P23396)
inactive: [1] 0.147 | volasertib 0.34 | [2] 0.011 | epoxomicin -0.125 | [3] 0.033 | [6] 0.125 | [4] -0.071 | rosiglitazone -0.064 | [5] 0.085 | [7] 0.045

RAB3D (UniProt O95716)
UniProt O95716, sequence (O95716 whole entry, looked up): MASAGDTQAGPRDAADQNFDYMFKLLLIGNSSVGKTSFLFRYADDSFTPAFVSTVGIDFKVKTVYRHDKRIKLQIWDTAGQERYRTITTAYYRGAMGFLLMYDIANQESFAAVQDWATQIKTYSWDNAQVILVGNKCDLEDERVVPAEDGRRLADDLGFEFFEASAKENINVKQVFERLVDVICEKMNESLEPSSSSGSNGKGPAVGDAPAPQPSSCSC
inactive: [1] 0.039 | volasertib 0.025 | [2] 0.097 | [3] 0.067 | [6] 0.041 | [4] -0.098 | rosiglitazone -0.013 | [5] 0.103 | [7] 0.129

SCAMP2 (UniProt H3BUB6)
inactive: [1] -0.015 | volasertib -0.006 | [2] -0.092 | epoxomicin -0.157 | [3] -0.058 | [4] -0.201 | rosiglitazone -0.034 | [5] 0.064

SEPTIN5 (UniProt Q99719)
UniProt Q99719, sequence (Q99719 whole entry, looked up): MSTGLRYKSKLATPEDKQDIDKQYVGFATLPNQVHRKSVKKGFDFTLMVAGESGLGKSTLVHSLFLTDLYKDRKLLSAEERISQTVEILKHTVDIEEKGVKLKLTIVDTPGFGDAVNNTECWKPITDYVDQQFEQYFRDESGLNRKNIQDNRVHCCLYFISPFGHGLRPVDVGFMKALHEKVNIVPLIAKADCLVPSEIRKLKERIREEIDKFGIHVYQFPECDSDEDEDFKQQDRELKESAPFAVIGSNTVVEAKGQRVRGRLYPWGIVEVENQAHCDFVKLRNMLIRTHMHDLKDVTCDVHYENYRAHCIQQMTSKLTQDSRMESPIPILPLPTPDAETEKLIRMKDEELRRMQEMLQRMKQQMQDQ
inactive: [1] 0.03 | volasertib 0.047 | [2] -0.003 | epoxomicin -0.025 | [3] 0.016 | [6] -0.052 | [4] -0.019 | rosiglitazone 0.032 | [5] -0.09 | [7] -0.009

RPS15 (UniProt P62841)
inactive: [1] 0.2 | volasertib 0.294 | [2] -0.017 | epoxomicin -0.056 | [3] 0 | [6] 0.061 | [4] -0.099 | rosiglitazone -0.113 | [5] 0.164 | [7] 0.02

RPS13 (UniProt P62277)
inactive: [1] 0.219 | volasertib 0.567 | [2] 0.035 | epoxomicin -0.324 | [3] 0.055 | [6] 0.236 | [4] -0.066 | rosiglitazone -0.12 | [5] 0.219 | [7] 0.243

SH2D1B (UniProt O14796)
inactive: [1] -0.068 | volasertib -0.029 | [2] 0.095 | epoxomicin 0.168 | [3] 0.092 | [6] -0.068 | [4] -0.025 | [5] 0.235 | [7] -0.174

RBM48 isoform 2 (UniProt Q5RL73)
UniProt Q5RL73, sequence (Q5RL73 whole entry, looked up): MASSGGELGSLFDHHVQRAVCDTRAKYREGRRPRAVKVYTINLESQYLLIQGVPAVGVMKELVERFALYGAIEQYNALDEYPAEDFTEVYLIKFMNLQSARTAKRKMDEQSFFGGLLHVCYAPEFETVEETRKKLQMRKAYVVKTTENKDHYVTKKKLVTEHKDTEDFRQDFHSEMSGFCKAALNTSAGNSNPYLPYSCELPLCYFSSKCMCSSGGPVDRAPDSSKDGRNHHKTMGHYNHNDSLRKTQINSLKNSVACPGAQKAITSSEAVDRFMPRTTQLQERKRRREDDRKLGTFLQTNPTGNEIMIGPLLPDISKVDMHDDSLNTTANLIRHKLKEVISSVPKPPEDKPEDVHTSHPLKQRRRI
inactive: volasertib -0.003 | [2] 0.002 | epoxomicin 0.003 | [3] 0.13 | [6] 0.078 | rosiglitazone 0.006 | [7] 0.114

SAP30 (UniProt O75446)
inactive: volasertib 0.042 | [2] -0.039 | epoxomicin -0.109 | [3] 0.115 | [6] -0.051 | [4] 0.013 | [5] 0.175 | [7] 0.064

RMDN2 isoform 2 (UniProt Q96LZ7)
inactive: [2] 0.068 | [4] -0.167

SH3PXD2B (UniProt A1X283)
UniProt A1X283, sequence (A1X283 whole entry, looked up): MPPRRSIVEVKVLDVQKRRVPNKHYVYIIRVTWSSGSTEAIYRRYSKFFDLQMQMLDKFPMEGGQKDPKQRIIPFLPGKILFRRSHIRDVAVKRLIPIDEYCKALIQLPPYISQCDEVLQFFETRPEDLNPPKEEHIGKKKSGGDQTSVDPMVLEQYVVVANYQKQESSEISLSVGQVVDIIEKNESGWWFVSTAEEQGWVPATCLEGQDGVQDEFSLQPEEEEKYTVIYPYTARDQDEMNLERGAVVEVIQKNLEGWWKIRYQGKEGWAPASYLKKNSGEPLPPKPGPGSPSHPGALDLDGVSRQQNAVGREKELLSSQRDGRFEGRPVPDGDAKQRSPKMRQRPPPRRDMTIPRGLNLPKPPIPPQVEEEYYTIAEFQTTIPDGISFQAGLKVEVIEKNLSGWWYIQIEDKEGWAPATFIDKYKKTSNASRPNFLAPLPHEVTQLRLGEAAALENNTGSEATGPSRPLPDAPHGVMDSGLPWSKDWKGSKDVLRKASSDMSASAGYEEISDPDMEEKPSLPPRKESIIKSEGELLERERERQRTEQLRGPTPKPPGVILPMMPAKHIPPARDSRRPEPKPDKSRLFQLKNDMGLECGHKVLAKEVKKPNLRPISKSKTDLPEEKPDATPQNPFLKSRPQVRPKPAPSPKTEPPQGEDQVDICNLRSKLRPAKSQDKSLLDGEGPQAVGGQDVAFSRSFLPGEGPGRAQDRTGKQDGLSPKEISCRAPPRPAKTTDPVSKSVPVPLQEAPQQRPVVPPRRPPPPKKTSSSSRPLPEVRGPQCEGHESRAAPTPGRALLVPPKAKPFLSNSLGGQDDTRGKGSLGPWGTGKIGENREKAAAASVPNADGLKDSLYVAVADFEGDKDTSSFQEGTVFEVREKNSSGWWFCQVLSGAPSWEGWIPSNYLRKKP
inactive: [2] -0.068 | epoxomicin 0.048 | [3] 0.014 | [6] 0.097 | [4] -0.019 | rosiglitazone -0.008
active: [1] -2.01 | [7] -1.2

RPAIN isoform 8 (UniProt Q86UA6)
UniProt Q86UA6, sequence (Q86UA6 whole entry, looked up): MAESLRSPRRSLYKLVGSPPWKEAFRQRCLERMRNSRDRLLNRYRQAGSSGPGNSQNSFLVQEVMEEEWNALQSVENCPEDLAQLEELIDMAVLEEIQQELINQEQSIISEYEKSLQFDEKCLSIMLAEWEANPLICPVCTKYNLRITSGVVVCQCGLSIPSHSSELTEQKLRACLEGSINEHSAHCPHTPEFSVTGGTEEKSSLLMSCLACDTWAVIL
active: volasertib -0.718
inactive: epoxomicin -0.118 | [4] -0.076 | rosiglitazone -0.021 | [5] -0.044

RPS6KA3 (UniProt P51812)
inactive: volasertib -0.174 | [2] 0.065 | epoxomicin 0.027 | [3] 0.066 | [6] -0.049 | [4] 0.016 | rosiglitazone 0.052 | [5] -0.043 | [7] -0.192

RPS3A (UniProt D6R9B6)
inactive: [5] 0.247

RUFY3 isoform 3 (UniProt Q7L099)
UniProt Q7L099, sequence (Q7L099 whole entry, looked up): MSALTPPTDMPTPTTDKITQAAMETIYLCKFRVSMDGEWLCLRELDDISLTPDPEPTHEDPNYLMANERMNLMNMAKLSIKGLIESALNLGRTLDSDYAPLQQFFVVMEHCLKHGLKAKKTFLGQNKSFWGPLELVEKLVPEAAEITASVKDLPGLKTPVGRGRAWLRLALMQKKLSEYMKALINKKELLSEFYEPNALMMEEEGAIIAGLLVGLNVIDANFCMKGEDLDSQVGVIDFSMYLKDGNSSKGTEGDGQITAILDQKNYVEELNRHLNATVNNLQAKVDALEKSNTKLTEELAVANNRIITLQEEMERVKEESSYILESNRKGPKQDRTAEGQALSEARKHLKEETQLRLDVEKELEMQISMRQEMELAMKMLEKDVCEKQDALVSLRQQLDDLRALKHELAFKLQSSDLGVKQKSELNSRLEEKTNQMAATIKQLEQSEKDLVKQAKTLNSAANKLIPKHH
inactive: [1] -0.135 | volasertib -0.149 | [2] -0.071 | [3] -0.046 | [6] 0.079 | [4] 0.011 | [5] -0.015 | [7] -0.048

RAD50, A0A494C0Y7
inactive: [1] 0.077 | volasertib -0.109 | [6] 0.033 | [4] 0.055 | rosiglitazone -0.001 | [5] 0.097 | [7] 0.04

RALGPS2 (UniProt Q86X27)
inactive: [1] 0.139 | epoxomicin -0.247 | [3] 0.145 | [6] -0.203 | [4] -0.059 | rosiglitazone -0.082 | [5] 0.137 | [7] 0.082

SLC12A5 (UniProt Q9H2X9)
UniProt Q9H2X9, sequence (Q9H2X9 whole entry, looked up): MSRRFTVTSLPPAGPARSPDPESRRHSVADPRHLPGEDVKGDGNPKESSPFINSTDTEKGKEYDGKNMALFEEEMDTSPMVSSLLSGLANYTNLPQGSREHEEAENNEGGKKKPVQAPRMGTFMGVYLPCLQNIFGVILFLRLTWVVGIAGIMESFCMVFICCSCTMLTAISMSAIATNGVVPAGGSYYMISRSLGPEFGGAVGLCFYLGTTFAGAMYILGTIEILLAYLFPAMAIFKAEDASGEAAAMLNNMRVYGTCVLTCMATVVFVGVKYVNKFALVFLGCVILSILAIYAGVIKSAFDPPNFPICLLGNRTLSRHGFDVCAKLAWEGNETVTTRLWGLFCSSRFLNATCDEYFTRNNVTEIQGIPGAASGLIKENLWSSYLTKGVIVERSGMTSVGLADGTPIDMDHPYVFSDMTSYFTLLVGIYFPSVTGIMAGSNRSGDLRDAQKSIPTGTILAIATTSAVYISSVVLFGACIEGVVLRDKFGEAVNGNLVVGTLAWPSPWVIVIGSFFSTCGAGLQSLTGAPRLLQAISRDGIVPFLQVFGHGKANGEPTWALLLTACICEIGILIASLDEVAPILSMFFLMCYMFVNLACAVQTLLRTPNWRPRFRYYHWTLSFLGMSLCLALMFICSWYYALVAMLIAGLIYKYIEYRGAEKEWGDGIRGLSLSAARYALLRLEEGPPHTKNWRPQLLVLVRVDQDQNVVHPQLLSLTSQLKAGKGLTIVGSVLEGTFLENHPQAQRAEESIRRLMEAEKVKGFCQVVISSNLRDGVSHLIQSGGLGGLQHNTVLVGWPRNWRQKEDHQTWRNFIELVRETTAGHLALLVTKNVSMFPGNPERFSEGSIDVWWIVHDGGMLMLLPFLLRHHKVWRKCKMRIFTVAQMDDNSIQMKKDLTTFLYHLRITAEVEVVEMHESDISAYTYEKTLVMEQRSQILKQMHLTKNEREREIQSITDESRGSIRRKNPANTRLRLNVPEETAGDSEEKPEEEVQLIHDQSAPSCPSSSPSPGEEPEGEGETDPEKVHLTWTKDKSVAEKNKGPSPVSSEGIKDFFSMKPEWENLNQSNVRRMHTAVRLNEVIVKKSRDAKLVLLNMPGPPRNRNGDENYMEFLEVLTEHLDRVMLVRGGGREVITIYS
inactive: [1] -0.007 | volasertib -0.033 | epoxomicin -0.162 | [3] 0.002 | [4] -0.013 | rosiglitazone -0.022 | [5] 0.316

RNF41 (UniProt Q9H4P4)
inactive: [1] 0.044 | rosiglitazone -0.073

SIK3 (UniProt H0Y4E8)
inactive: [1] 0.032 | volasertib -0.109 | [2] -0.02 | [3] -0.058 | [6] -0.065 | [4] -0.111 | [5] -0.019 | [7] -0.071

RCOR3 isoform 3 (UniProt Q9P2K3)
inactive: [1] 0.005 | volasertib -0.068 | [2] -0.078 | [3] -0.074 | [6] -0.294 | [4] 0.038 | rosiglitazone 0.037 | [5] 0.02 | [7] -0.011

SCLT1 (UniProt Q96NL6)
inactive: [2] -0.066 | [6] -0.116 | [4] -0.013 | rosiglitazone 0.01 | [5] -0.089 | [7] -0.029

SCO2 (UniProt O43819)
inactive: [1] -0.109 | volasertib -0.346 | epoxomicin -0.055 | [3] 0.042 | [6] -0.051 | [4] 0.039 | rosiglitazone 0.034 | [5] -0.014 | [7] -0.187

RNF167 (UniProt Q9H6Y7)
inactive: volasertib 0.003 | [2] -0.043 | epoxomicin 0.039 | [3] 0.103 | [6] 0.057 | [4] -0.008 | rosiglitazone -0.019 | [5] 0.05 | [7] -0.097

S100A10 (UniProt P60903)
inactive: [1] 0.284 | volasertib -0.048 | [2] 0.145 | [6] -0.056 | rosiglitazone -0.094 | [7] -0.026

SEPTIN5 (UniProt G3XAH0)
inactive: volasertib 0.097 | [2] 0.074 | epoxomicin 0.049 | [3] -0.021 | [6] 0.211 | [4] 0.011 | rosiglitazone 0.056 | [5] -0.079 | [7] 0.075

Source: the supplement of paper PMC10849652
